Measured values reported in PubChem BioAssay (NCI).
About 79,000 compounds went through this panel and 15% of them were active in at least one assay; those are over-represented in the sample as a whole. A number with no mark means an inactive call. Calls of active or inactive are those of the source. Cut-off read from the data, not from the text of the source: active = growth inhibition above about 70%; inactive = the rest.

Key:
[1] = NCI Yeast Anticancer Drug Screen. Data for the rad50 strain (AID 155);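 note: 0% = growth of vehicle-only cultures of the same strain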; conditions: S. cerevisiae rad50 strain growth inhibition, hits give high values
Summary of the method: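 Inhibition values express reduced yeast growth in compound-treated cultures relative to vehicle-treated controls.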

[2] = NCI Yeast Anticancer Drug Screen. Data for the mec2-1 strain (AID 157); conditions: S. cerevisiae mec2-1 strain, hits give high values
Summary of the method: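 Yeast mec2-1 mutant treated with compound. Readout: growth inhibition vs vehicle controls.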

[3] = NCI Yeast Anticancer Drug Screen. Data for the sgs1 mgt1 strain (AID 161);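 note: 0% = growth of cultures given vehicle only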; conditions: S. cerevisiae sgs1 mgt1 strain, hits give high values
Summary of the method: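 Read-out: growth inhibition vs vehicle controls. Cells: mutant yeast strain deficient in DNA damage repair.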

[4] = NCI Yeast Anticancer Drug Screen. Data for the cln2 rad14 strain (AID 165);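 note: 0% = growth equal to vehicle treated cultures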; conditions: S. cerevisiae cln2 rad14 strain, hits give high values
Summary of the method: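 cln2 rad14 yeast strain; compound exposure; growth inhibition read vs vehicle controls.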

[5] = NCI Yeast Anticancer Drug Screen. Data for the bub3 strain (AID 167); conditions: S. cerevisiae bub3 mutant strain, hits give high values
Summary of the method: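 Steps: expose the mutant yeast strain to compound; grow alongside vehicle-treated cultures; measure growth; express inhibition against the vehicle cultures.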

[6] = NCI Yeast Anticancer Drug Screen. Data for the mlh1 rad18 strain (AID 175); conditions: S. cerevisiae mlh1 rad18 strain growth inhibition, hits give high values
Summary of the method: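 Yeast w/ defined DNA-repair lesions; compound exposure; growth vs vehicle controls → % inhibition.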

[7] = at 5.0 µM (retest, dose inferred, filed as 0.5)
[8] = at 50.0 µM (retest, dose inferred, filed as 5.0)

Compound | growth inhibition [1, 7] | growth inhibition [1, 8] | growth inhibition ([1]; at 50.0 µM) | growth inhibition [2, 7] | growth inhibition [2, 8] | growth inhibition ([2]; at 50.0 µM) | growth inhibition [3, 7] | growth inhibition [3, 8] | growth inhibition ([3]; at 50.0 µM) | growth inhibition [4, 7] | growth inhibition [4, 8] | growth inhibition ([4]; at 50.0 µM) | growth inhibition [5, 7] | growth inhibition [5, 8] | growth inhibition ([5]; at 50.0 µM) | growth inhibition [6, 7] | growth inhibition [6, 8] | growth inhibition ([6]; at 50.0 µM)
CCCCN(CCCC)CC(O)c1cc(-c2ccc(Cl)cc2)nc2c(C)cccc12 (stereo not given) | 0% | 94% (active) | 98% (active) | 2% | 95% (active) | 97.3% (active) | 19% | 96% (active) | 98.4% (active) | -4% | 91% (active) | 95.8% (active) | -7% | 94% (active) | 89.8% (active) | 7% | 95% (active) | 95.9% (active)
C/C(=N\NC(=S)N(C)C)c1cccc(C)n1 | 76% (active) | 98% (active) | 99.2% (active) | 84% (active) | 99% (active) | 99.3% (active) | 84% (active) | 99% (active) | 99.2% (active) | 89% (active) | 99% (active) | 99% (active) | 70% (active) | 98% (active) | 99.3% (active) | 95% (active) | 98% (active) | 99.3% (active)
CCCCN(C)N=Nc1c(C(N)=O)n[nH]c1C(C)C | 14% | 84% (active) | 79.7% (active) | -8% | 21% | 24.4% | -4% | 52% | 29.4% | -3% | -5% | 1.15% | -4% | -10% | -24.2% | 29% | 80% (active) | 57.6%
COc1ccc(CCCCC(=O)O)cc1O | -155% | -161% | 40.9% | -52% | -54% | 14.1% | -56% | -65% | 29.9% | -57% | -55% | 61.9% | -69% | -80% | 2.5% | -117% | -117% | 28.4%
CN(C)CCCSc1c2ccccc2nc2cccc([N+](=O)[O-])c12 | 2% | 10% | 3.65% | 0% | -1% | -9.4% | -8% | -3% | 7.5% | 12% | 18% | -47.8% | 14% | 8% | -43.5% | 2% | -5% | 20.6%
CCCCNCCC(SSSC(CCNCCCC)c1ccc(Cl)cc1)c1ccc(Cl)cc1 (stereo not given) | 26% | 97% (active) | 95.2% (active) | -74% | 98% (active) | 52.5% | 20% | 99% (active) | 98.4% (active) | 17% | 97% (active) | 20.1% | 25% | 98% (active) | 52.2% | 26% | 98% (active) | 97.7% (active)
COc1ccc(N=Nc2ccc3oc(=O)c(C(=O)Nc4ccccc4C)cc3c2)cc1 | 3% | 98% (active) | 96.8% (active) | -18% | 97% (active) | 97% (active) | -8% | 96% (active) | 97.5% (active) | 1% | 86% (active) | 93% (active) | -5% | 86% (active) | 97.7% (active) | -2% | 98% (active) | 97.5% (active)
CCCCCSc1nc2ncnc(N)c2[nH]1 | 1% | 4% | 6.25% | 1% | 9% | -2.95% | -10% | -2% | 1.65% | 4% | 6% | 28.9% | 7% | 16% | -5.5% | 0% | 8% | -14.5%
NNc1c(F)c(F)c(-c2c(F)c(F)c(NN)c(F)c2F)c(F)c1F | 42% | 71% (active) | 87.6% (active) | 38% | 68% | 89.2% (active) | 23% | 98% (active) | 91.5% (active) | 48% | 99% (active) | 89.8% (active) | 43% | 98% (active) | 90.1% (active) | 39% | 59% | 86.8% (active)
SCCc1ccccn1 | -3% | 20% | 0.4% | -2% | 20% | 42% | 1% | 13% | 3.65% | -6% | 10% | 15.1% | -1% | 14% | 32.1% | -1% | 19% | 73.1% (active)
